Our source for the composite z-score and z-score values is PubChem BioAssay.

Activity calls are given as the source filed them. Unless noted, no rule for the calls is given here.

Assay [1] is described as follows: compounds binding Alexa647 anti-His antibody – biochemical, small-molecule microarray, 635 nm fluorescence, artefact control for SMM control protein annotation, primary screen (AID 1128).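 Also: score merges feature fluorescence with signal-to-noise for each printed compound spot.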 Particulars: higher = more signal.
Assay [2] has as its system Human papillomavirus type 1a E7 protein (residues 1-88). The assay is described as follows: HPV1a E7 small-molecule binders, primary screen, biochemical, small-molecule microarray, residues 1-88, 635 nm (AID 1129). Particulars: small-molecule microarray binding, fluorescence 635 nm; higher = more signal.
In assay [3] the target is Focal adhesion kinase 1 (Homo sapiens) (UniProt Q05397). The assay can be described thus: PTK2 protein binding on printed compound slides – biochemical, small-molecule microarray, 635/667 nm fluorescence, BSA, DTT, primary screen (AID 1130).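 Also: composite of spot emission at 667 nm and signal to noise over triplicate slides.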 Particulars: 635 nm fluorescence, higher = more signal.
Chain of Focal adhesion kinase 1 (Homo sapiens) (Q05397 whole entry, looked up): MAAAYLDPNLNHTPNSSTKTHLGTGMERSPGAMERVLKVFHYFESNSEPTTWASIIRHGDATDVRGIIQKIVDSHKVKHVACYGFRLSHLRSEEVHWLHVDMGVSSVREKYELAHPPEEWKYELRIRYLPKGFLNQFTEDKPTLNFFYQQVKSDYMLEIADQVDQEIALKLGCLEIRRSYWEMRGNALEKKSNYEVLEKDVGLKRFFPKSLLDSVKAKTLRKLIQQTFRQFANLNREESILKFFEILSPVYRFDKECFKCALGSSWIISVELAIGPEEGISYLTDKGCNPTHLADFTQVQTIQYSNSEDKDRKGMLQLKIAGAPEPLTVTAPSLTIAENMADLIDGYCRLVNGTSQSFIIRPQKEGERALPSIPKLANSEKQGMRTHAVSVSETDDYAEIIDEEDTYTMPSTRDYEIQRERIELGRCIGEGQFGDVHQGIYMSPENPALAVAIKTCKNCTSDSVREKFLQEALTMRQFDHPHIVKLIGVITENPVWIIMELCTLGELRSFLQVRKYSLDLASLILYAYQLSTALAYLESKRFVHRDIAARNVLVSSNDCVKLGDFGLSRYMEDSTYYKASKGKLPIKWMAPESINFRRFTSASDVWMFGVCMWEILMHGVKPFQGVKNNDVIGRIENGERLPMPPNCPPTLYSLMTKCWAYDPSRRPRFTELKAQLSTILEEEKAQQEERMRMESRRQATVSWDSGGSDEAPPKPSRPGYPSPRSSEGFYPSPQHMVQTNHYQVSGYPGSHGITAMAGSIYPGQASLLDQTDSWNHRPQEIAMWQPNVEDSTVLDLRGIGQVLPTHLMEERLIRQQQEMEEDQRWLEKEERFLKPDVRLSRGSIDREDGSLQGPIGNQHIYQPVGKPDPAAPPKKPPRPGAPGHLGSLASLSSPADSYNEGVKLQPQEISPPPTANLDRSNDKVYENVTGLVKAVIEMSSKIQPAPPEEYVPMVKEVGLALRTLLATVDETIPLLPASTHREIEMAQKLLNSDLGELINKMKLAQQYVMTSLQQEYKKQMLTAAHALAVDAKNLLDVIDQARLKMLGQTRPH
Assay [4] has as its system Fibrinogen (Alexa647-labelled). The assay is described as follows: Alexa647-fibrinogen binding to printed small molecules – biochemical, small-molecule microarray, 635/667 nm fluorescence, artefact control for SMM control-protein annotation, profiling panel (AID 1131).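 Also: z-score merges 667 nm fluorescence with per-spot signal-to-noise over triplicate slides.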 The following applies: fibrinogen-A647 binding fluorescence, higher = more signal.
Assay [5] addresses Follistatin (Homo sapiens) (UniProt P19883). The assay is described as follows: FST protein binding to printed compounds – biochemical, small-molecule microarray, 635/667 nm fluorescence, primary screen (AID 1132). The following applies: 635 nm fluorescence, higher = more signal.
Assay [6] deals with Fibroblast growth factor 2 (Homo sapiens) (UniProt P09038). The assay can be described thus: basic fibroblast growth factor binding to printed compounds – biochemical, small-molecule microarray, 635/667 nm fluorescence, primary screen (AID 1133). Particulars: FGF2, fluorescence 635/667, higher = more signal.
Chain of Fibroblast growth factor 2 (Homo sapiens) (P09038 whole entry, looked up): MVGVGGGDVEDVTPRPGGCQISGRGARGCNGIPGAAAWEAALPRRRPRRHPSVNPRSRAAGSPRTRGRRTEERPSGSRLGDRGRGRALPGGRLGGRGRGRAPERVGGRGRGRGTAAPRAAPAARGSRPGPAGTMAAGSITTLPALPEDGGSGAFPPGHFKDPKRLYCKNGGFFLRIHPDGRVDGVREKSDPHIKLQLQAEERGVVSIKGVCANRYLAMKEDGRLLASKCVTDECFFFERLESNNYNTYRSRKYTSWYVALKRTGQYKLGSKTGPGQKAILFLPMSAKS
A short description of assay [7]: JC-1 mitochondrial potential readout, lung cancer cells – cell-based, A549, JC-1 fluorescence, basal, 24 h, 100 nL, profiling panel (AID 1138).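 Also: A549 lung adenocarcinoma cells under basal conditions with no added stimulus; test concentration not given here.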 The following applies: higher = more signal.
Another assay relates to Lefty1. The assay is described as follows: Lefty1 protein binding to printed compounds – biochemical, small-molecule microarray, 635/667 nm fluorescence, primary screen (AID 1139). The following applies: fluorescence 635/667, higher = more signal.
The test system of assay [8] is wheat germ agglutinin (Triticum aestivum), Alexa647-labelled. The assay is described as follows: Alexa647-WGA lectin binding to printed small molecules – biochemical, small-molecule microarray, 635/667 nm fluorescence, artefact control for SMM control-protein annotation, profiling panel (AID 1140).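 Also: score merges 667 nm feature emission with signal to noise over triplicate slides.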 The following applies: WGA-A647 binding, 635 nm fluorescence, higher = more signal.

Assay [9] concerns the target Luciferin 4-monooxygenase (Photinus pyralis) (UniProt P08659). The assay can be described thus: inhibition of purified Photinus pyralis luciferase – biochemical, luminescence, purified enzyme, 2006 set, primary screen (AID 1141).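 Also: cell-free assay with purified firefly luciferase at 100 ng per well in PBS; test concentration not given here.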 Particulars: purified firefly luciferase, SteadyGlo luminescence, 30 min; higher = more signal, called active from +8 up or from −8 down.
The subject of assay [10] is Wnt5a (protein binding on small-molecule microarray). The assay can be described thus: small molecules binding Wnt5a protein – biophysical, small-molecule microarray, 635/667 nm fluorescence, primary screen (AID 1142).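 Also: fluorescence read at 667 nm with signal to noise per printed feature.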 Particulars: 635 nm fluorescence, higher = more signal.
Assay [11] can be described thus: ATP-based viability of Huh7 replicon cells – cell-based, CellTiter-Glo luminescence, basal, 48 h, cytotoxicity control for HCV replication inhibitor project, primary screen (AID 1143).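 Also: Huh7 hepatoma cells carrying a hepatitis C replication reporter with no stimulus; test concentration not given here.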 The following applies: higher = more signal, called active from +8 up or from −8 down.
Assay [12] can be described thus: Pseudomonas biofilm growth suppression – PAO1 strain, BacTiter-Glo luminescence, LB-PBS, primary screen (AID 1144). Particulars: P. aeruginosa PAO1 biofilm, 12 h, higher = more signal.
Assay [13] in a line: basal CRE-LacZ reporter activity in PC12 – cell-based, unstimulated, primary screen (AID 1145). The following applies: no forskolin, luminescence, 4.5 h, higher = more signal, called active from +8 up or from −8 down.
Assay [14] can be described thus: forskolin-driven CRE-LacZ activity in PC12 – cell-based, CRE-LacZ reporter, forskolin-stimulated, primary screen (AID 1146).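 Also: PC12 cells with 6xCRE LacZ reporter stimulated by forskolin 10 µM; beta-galactosidase reporter signal reflecting CREB driven transcription.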 The following applies: luminescence, 4.5 h, higher = more signal, called active from +8 up or from −8 down.
The target in assay [15] is Streptavidin (Streptomyces avidinii) (UniProt P22629). The assay can be described thus: compounds binding control protein streptavidin – biophysical, small-molecule microarray, 635/667 nm fluorescence, artefact control for SMM compound annotation, primary screen (AID 1147).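 Also: signal reflects streptavidin binding to arrayed compounds as a control protein.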 The following applies: higher = more signal.
Chain of Streptavidin (Streptomyces avidinii) (P22629 whole entry, looked up): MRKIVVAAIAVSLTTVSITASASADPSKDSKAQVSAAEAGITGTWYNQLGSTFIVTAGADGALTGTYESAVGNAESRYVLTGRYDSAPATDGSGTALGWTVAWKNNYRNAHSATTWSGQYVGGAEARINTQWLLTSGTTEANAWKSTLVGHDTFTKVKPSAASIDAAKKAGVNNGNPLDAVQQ
Assay [16] is described as follows: probe aInhba binding on compound microarray – biochemical, small-molecule microarray, 635/667 nm fluorescence, primary screen (AID 1148).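 Also: score merges 667nm spot fluorescence with signal-to-noise for antibody binding to printed compounds.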 Particulars: higher = more signal.
For assay [17], the target named is Torsin-1A (Homo sapiens) (UniProt O14656). The assay is described as follows: TOR1A wild-type binding on microarray – cell lysate, small-molecule microarray, lysate, 635/667 nm, primary screen (AID 1149). Particulars: COS7 hTOR1A-WT lysate, 635 nm fluorescence, higher = more signal.
Chain of Torsin-1A (Homo sapiens) (O14656 whole entry, looked up): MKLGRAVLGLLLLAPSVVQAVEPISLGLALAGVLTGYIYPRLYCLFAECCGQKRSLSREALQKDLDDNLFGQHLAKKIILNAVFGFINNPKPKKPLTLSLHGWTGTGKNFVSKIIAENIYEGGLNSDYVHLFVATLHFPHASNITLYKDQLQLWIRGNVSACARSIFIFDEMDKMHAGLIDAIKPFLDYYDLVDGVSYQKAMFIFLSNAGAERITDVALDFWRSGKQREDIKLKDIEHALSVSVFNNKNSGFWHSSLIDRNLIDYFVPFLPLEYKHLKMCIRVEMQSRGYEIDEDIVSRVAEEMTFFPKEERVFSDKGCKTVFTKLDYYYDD
For assay [18] the target is unchanged. The assay can be described thus: torsin A mutant lysate binding on microarrays – cell lysate, small-molecule microarray, COS7 lysate, 635/667 nm fluorescence, primary screen (AID 1150).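 Also: score pools 667 nm emission and signal to noise measuring lysate protein binding.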 The following applies: COS7 hTOR1A mutant lysate, 635 nm fluorescence, higher = more signal.
Assay [19] has as its system Sonic hedgehog protein (Shh). The assay can be described thus: Sonic hedgehog microarray binding compounds – biochemical, small-molecule microarray, 635/667 nm fluorescence, primary screen (AID 1151).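 Also: Shh protein binding to compounds spotted on small-molecule microarray slides; score combines spot fluorescence intensity with signal-to-noise across triplicate slides.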 The following applies: 635 nm fluorescence, higher = more signal.

Chain of Luciferin 4-monooxygenase (Photinus pyralis) (P08659 whole entry, looked up): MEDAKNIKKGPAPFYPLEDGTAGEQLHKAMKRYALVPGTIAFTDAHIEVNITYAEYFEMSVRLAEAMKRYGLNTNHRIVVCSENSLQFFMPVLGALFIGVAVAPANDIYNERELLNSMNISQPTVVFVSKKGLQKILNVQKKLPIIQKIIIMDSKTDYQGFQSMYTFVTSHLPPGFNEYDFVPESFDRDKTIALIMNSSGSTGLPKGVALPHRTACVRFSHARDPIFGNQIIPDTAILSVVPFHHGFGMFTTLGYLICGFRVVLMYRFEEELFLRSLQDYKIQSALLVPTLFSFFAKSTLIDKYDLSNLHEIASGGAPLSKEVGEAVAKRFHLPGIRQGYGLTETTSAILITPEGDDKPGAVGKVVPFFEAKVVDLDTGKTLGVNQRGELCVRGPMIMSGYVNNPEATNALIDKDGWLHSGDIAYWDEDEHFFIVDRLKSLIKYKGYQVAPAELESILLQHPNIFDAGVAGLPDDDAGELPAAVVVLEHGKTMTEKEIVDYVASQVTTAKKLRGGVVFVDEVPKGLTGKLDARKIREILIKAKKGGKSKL
Chain of Follistatin (Homo sapiens) (P19883 whole entry, looked up): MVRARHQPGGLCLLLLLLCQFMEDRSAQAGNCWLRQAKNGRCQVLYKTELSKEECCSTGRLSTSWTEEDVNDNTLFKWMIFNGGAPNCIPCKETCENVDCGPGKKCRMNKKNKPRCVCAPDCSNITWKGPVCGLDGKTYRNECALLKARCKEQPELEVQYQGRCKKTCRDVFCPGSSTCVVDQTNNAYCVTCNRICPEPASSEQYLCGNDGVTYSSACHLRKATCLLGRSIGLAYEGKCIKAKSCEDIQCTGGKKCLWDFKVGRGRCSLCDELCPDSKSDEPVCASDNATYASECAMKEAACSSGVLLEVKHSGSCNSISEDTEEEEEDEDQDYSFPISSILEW

For the molecule `O=C1C[C@@H](O)[C@@H](O)[C@@H]2[C@@H]3C(=O)N(c4ccc(F)cc4F)C(=O)[C@@H]3CC[C@@H]12`, the composite z-score in assay [1] was 0.408; in assay [2], 0.709; in assay [3] it was -0.246; in [4] it was -0.518; in [5], 0.312; in assay [6] it was 0.294. The composite z-score in the assay with Lefty1 is 0.379; in [8] it was 0.044; in [10], -0.0711; in [15] it was 0.254; in assay [16], -0.0887; with Torsin-1A (Homo sapiens) [17], 0.243. In addition, the values for the composite z-score (with Torsin-1A (Homo sapiens) [18]; in [19]) were 0.149 and 0.786, respectively. Besides, the z-score was 0.245 in [7]; -0.9 (inactive) in [9]; 0.988 (inactive) in [11]; -0.356 (inactive) in assay [12]; 0.792 (inactive) in assay [13]; -0.0611 (inactive) in assay [14].
In the case of `COc1ccc(O[C@H]2C=C[C@@H](c3ccccc3)O[C@@H]2CON=C[C@@H](C)[C@H](OCc2ccccc2)C(C)C)cc1`, the composite z-score in [1] was 0.901; in assay [2] it was -1.26; in assay [3], -0.302; in assay [4], -1.41; in assay [5], -0.675; in assay [6], -0.76. Also, the composite z-score in the assay with Lefty1 is -0.214; in assay [8], 0.12; in assay [10], -0.426; in [15], -0.567; in assay [16], -0.21; in the assay with Torsin-1A (Homo sapiens) [17], -1.53. Further, the composite z-score was -0.91 in the assay with Torsin-1A (Homo sapiens) [18] and -0.071 in assay [19]. For the same molecule, the z-score in assay [7] was 1.96; in assay [9] it was 0.0017 (inactive); in assay [11] it was -0.149 (inactive); in assay [12] it was 0.531 (inactive); in [13], -0.971 (inactive); in assay [14], 0.367 (inactive).
`CC(C)NC(=O)[C@@H]1c2ccccc2C(=O)N(CC23CC4CC(CC(C4)C2)C3)[C@H]1c1ccc(CO)cc1`: the composite z-score was determined as 0.526 in [1]; 1.23 in assay [2]; 0.417 in assay [3]; 0.973 in [4]; 1.35 in [5]; 0.615 in [6]. The composite z-score in the assay with Lefty1 was 0.822; in assay [8] it was 0.298; in [10] it was 0.0678; in assay [15], 0.969; in assay [16], 0.0569; in the assay with Torsin-1A (Homo sapiens) [17] it was 0.508. Also, the figures for the composite z-score (in the assay with Torsin-1A (Homo sapiens) [18]; in assay [19]) were 0.561 and 1.54, respectively. Further, the z-score in assay [7] is 0.689; in [9], 0.892 (inactive); in [11], -4.06 (inactive); in assay [12], -2.1 (inactive); in [13] it was -0.0259 (inactive); in [14], -0.607 (inactive).
As for `COC(=O)CC1OC1[C@H](C)[C@@H](OC)C(C)C` (stereo not given in full), the composite z-score in [1] is -0.0177; in assay [2] it was 0.212; in [3] it was -0.405; in assay [4], 0.745; in [5], 0.623; in assay [6] it was 0.443. For the same molecule, the composite z-score in the assay on Lefty1 was 0.786; in assay [8], 0.733; in [10], -0.0087; in assay [15] it was -0.329; in assay [16], -0.0963; with Torsin-1A (Homo sapiens) [17], 0.436. For the same molecule, the composite z-score turned out to be 0.0299 with Torsin-1A (Homo sapiens) [18] and 0.813 in assay [19]. The z-score was 3.01 in assay [7]; -1.73 (inactive) in assay [9]; -0.229 (inactive) in assay [11]; -0.183 (inactive) in [12]; 1.47 (inactive) in assay [13]; -0.213 (inactive) in [14].
Regarding `COc1ccc(-c2nc3c(c4c2C[C@H](C)OC4)CN(CCC(C)C)CC3)cc1`, the composite z-score turned out to be 0.998 in assay [1]; 1.14 in [2]; 0.233 in assay [3]; 0.809 in assay [4]; 0.653 in [5]; 0.491 in [6]. Also, the composite z-score was 0.67 in the assay with Lefty1; 0.642 in [8]; -0.0798 in [10]; 0.141 in [15]; -0.0791 in assay [16]; -0.253 with Torsin-1A (Homo sapiens) [17]. The composite z-score came to 0.0824 with Torsin-1A (Homo sapiens) [18] and 1.32 in assay [19]. Further, the z-score in assay [7] was 2.72; in assay [9], -0.793 (inactive); in assay [11], -0.333 (inactive); in assay [12], -1.22 (inactive); in assay [13], 7.06 (inactive); in [14], -1.11 (inactive).
